JMJD2A Tudor inh: qHTS Assay for Inhibitors of JMJD2A-Tudor Domain; Lysine-specific demethylase 4A (Homo sapiens), O75164; AlphaScreen JMJD2A-Tudor / H3K4me3 peptide binding; Potency, µM (doses to about 114 µM), without a hit: at the top dose activity change, negative = inhibition, hits mostly inhibitors; hit rate 4.4% among 390,000; AID 504339, 2011; also: % is scaled to controls: 0 for no effect and ±100 for the full control effect; nearly all actives have a fitted effect of over 50% in size
ALOX12 inh: Primary qHTS assay for inhibitors of human arachidonate 12S-lipoxygenase (ALOX12): Round 2 | Polyunsaturated fatty acid lipoxygenase ALOX12 (Homo sapiens), P18054 | purified 12hLO, xylenol orange hydroperoxide absorbance | Potency, µM (highest dose often 108 µM), for the others: top-dose activity change, negative = inhibition, most hits filed as inhibitors | hit rate 1.1% among 580,000; also: % is scaled to controls: 0 for no effect and ±100 for the full control effect
Target sequence (P18054 whole entry, looked up): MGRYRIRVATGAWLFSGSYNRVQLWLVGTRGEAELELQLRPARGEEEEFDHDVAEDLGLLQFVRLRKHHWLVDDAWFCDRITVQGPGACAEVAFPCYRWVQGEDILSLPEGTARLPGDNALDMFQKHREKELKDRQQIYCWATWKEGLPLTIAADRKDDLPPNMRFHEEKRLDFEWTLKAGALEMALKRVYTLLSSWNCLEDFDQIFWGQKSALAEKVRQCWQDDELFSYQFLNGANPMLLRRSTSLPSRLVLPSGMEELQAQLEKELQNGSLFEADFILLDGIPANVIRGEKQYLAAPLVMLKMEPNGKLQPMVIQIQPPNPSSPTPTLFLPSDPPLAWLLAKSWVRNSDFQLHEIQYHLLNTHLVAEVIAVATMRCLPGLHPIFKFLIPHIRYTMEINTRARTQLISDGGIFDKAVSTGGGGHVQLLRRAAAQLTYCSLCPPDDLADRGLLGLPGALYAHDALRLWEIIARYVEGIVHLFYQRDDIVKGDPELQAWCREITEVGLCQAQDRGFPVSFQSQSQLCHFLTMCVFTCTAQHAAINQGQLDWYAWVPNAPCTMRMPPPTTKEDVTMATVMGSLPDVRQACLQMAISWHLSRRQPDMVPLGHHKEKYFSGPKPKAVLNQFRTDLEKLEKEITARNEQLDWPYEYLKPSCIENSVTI
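Hydroperoxide product was detected by ferrous iron/xylenol orange as the 573 to 405 nm absorbance ratio. Arachidonic acid at 40 uM (final) was turned over for 30 min at room temperature by 150 nM human 12hLO, pH 7.0 Hepes buffer, after 15 min compound preincubation.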
Sfp inh: qHTS Assay for Inhibitors of Bacillus subtilis Sfp phosphopantetheinyl transferase (PPTase); AID 1490, 2009; Potency, µM, without a hit: largest response in the series, negative = inhibition, actives largely listed as inhibitors; Biochemical Sfp PPTase activity, qHTS; hit rate 3.5% among 310,000; 4'-phosphopantetheinyl transferase ffp (Bacillus subtilis), Q9F4F7;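 also: the enzyme is Sfp with the accession as filed and its product quenches rhodamine fluorescence; 0% = enzyme reaction without inhibitor and -100% = no enzyme wells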
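Fluorescence-quenching assay: 15 nM Sfp-PPTase preincubated 15 min at room temperature with compound, then 5 uM rhodamine-CoA and 12.5 uM BHQ-2-labelled YbbR peptide added. Fluorescence (ex 525/em 598 nm) read at start and after 30 min; difference gives rate.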
G9a block: qHTS Assay for Inhibitors of Histone Lysine Methyltransferase G9a. G9a H3K9 monomethylation, AlphaScreen, 2 h. Potency, µM (highest dose often 102 µM), for inactives: at the top dose activity, negative = inhibition, most hits filed as inhibitors. hit rate 8.8% among 350,000. AID 504332, 2011; also: % is scaled to controls: 0 for no effect and ±100 for the full control effect; nearly all actives have a fitted effect of over 75% in size
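Signal arises when biotinylated H3K9 peptide, once monomethylated, bridges streptavidin donor and antibody-captured acceptor beads. Enzyme at 20 nM was preincubated 15 min with test compounds; peptide 500 nM and SAM 20 uM then reacted for 2 h.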
BAZ2B inh: qHTS Assay for Inhibitors of BAZ2B | Bromodomain adjacent to zinc finger domain protein 2B (Homo sapiens), Q9UIF8 | AlphaScreen BAZ2B-H3K14Ac peptide displacement | Potency, µM (series often up to 114 µM), without a hit: at the highest dose activity change, negative = inhibition, most hits filed as inhibitors | hit rate 4.4% among 360,000; also: % is scaled to controls: 0 for no effect and ±100 for the full control effect; nearly all actives have a fitted effect of over 60% in size
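In this displacement format the biotinylated H3(5-23) peptide acetylated at Lys14 serves as ligand at 50 nM, with BAZ2B at 50 nM in PBS pH 7.4 containing 0.01% Tween-20. Donor and acceptor beads are 10 ug/mL final.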
HP1b chromo inh: HTS for Inhibitors of HP1-beta Chromodomain Interactions with Methylated Histone Tails | Chromobox protein homolog 1 (Homo sapiens), P83916 | AlphaScreen HP1-beta / biotin-H3K9me3 peptide binding | Potency, µM (doses to about 114 µM), inactives show top-dose activity change, negative = inhibition, usual class: inhibitors | hit rate 0.56% among 390,000; also: nearly all actives have a fitted effect of over 70% in size
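HP1-beta protein (50 nM final) preincubated 30 min at room temperature with biotinylated H3(1-18)K9me3 peptide (50 nM) in PBS pH 7.4, 0.01% Tween-20, then compound added for 30 min. AlphaScreen streptavidin donor/nickel chelate acceptor beads (10 ug/mL final), 30 min dark, luminescence read.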
An asterisk follows results filed as active; ? = inconclusive; . = no result shown; [ ] = dose if it differs, or a comment. Rows were chosen to be rich in hits. Some 8.7% of all compounds tested hit in one or more screens of this group. Calls follow the shape of the dose curve; as a rule, active = well fitted curve in the direction sought with a large enough effect; inconclusive = small, poorly fitted or top-dose-only effect, or another doubt; inactive = no such curve, though single readings can be large; an effect the other way counts as inactive or inconclusive. Potency is read from the fitted curve at half-maximal effect.

SMILES	JMJD2A Tudor inh	ALOX12 inh	Sfp inh	G9a block	BAZ2B inh	HP1b chromo inh
CN(CCCc1[nH]nc(N)c1C#N)c1nc(-c2ccccc2)nc2ccccc12	.	36.2%	.	.	.	.
CCN(CC)S(=O)(=O)c1ccc2cc(OC)ccc2c1	.	-19.7%	.	.	.	.
COC(=O)C(C)N1C(=O)S/C(=C/c2cc(C)n(C(C)C)c2C)C1=O (stereo unspecified)	?	?	-15.5%	-2.5%	-2.3%	-21.9%
O=C(Cn1ncn2c(cc3ccccc32)c1=O)NCc1ccco1	?	-10.2%	22.4µM*	?	50.1µM*	7.3%
Cc1noc(C)c1CC(=O)N1CCC(CC(=O)N(C)Cc2ccccc2)C1 (stereo unspecified)	.	68.7%	.	.	.	.
COc1cc(NC(=O)c2ccccc2-c2ccccc2)cc(OC)c1OC	.	.	3.8%	.	0.3%	.
Cc1ccc(S(=O)(=O)Nc2c(C)nn(C)c2C)cc1	1.8%	0.0%	17.0%	2.5%	7.5%	36.4%
Cc1c(N2C(=O)/C(=C/c3ccccc3)SC2=S)c(=O)n(-c2ccccc2)n1C	-22.4%	0.0%	-25.0%	21.3%[0.501 µM]	-36.6%	-5.9%
COc1ccc(N2CCN(C(=O)c3ccc(CS(=O)c4cccc(C)c4)o3)CC2)cc1 (stereo unspecified)	-21.6%	?	1.8%	56.2µM*	?	22.4%
O=C(NCC1CCCO1)C(c1cccs1)N(Cc1ccccc1Cl)C(=O)c1ccc(-c2ccccc2)[nH]1 (stereo unspecified)	?	-8.5%	1.3%	?	?	-27.7%
O=C(COc1ccccc1C(=O)c1cnn(-c2ccccc2)c1)Nc1ccccc1	-19.5%	-3.6%	6.0%	44.7µM*	-1.2%	13.0%
NNC(=S)NCc1ccco1	89.1µM*	?	39.8µM*	4.3%	-34.8%	1.3%
CC1(C)Cc2c(c(N3CCOCC3)nc3sc(C(=O)N4CCCCC4)c(N)c23)CO1	?	?	15.8µM*	4.47µM*	-36.1%	27.0%
COc1cccc2sc(NNC(=O)C3=COCCO3)nc12	-21.2%	2.2%	-2.3%	12.6µM*	4.3%	35.7%
COC(=O)c1ccc(CSc2cc(C)c3ccccc3n2)o1	58.8%	232.9%	25.1µM*	87.7%	107.4%	70.6%
Cc1cc(NC(=NC2CC2)c2ccccc2)n(-c2ccccc2)n1	-6.2%	-2.2%	10.7%	?	5.3%	-12.6%
Fc1ccc(NCc2cccnc2)cc1F	79.4µM*	-0.3%	-11.4%	?	?	27.0%
O=S(=O)(Cc1ccccc1)N1CCN(Cc2ccc(Br)cc2)CC1	3.55µM*	?	13.4%	11.8%	-12.0%	?
CCc1cccc(CC)c1NC(=O)CCS(=O)(=O)c1ccc(Br)s1	-30.7%	-16.3%	.	22.4µM*	-38.1%	-7.4%
COc1cc(/C=N/N2CCCCC2)cc([N+](=O)[O-])c1O	?	-3.1%	-2.2%	50.1µM*	44.7µM*	-21.0%
CCCn1c(SCc2ccc(Cl)cc2)nc2c1c(=O)[nH]c(=O)n2C	-3.4%	-4.9%	8.3%	50.1µM*	-8.8%	9.2%
O=Cc1ccc(N2CCN(C(=O)c3ccc4c(c3)OCO4)CC2=O)cc1	.	7.0%[6.33 µM]	.	.	.	.
c1csc(C2Nc3cccc4cccc(c34)N2)c1	-29.8%	?	?	?	?	?
CCCCc1c(C)nc2ccc(OC)cc2c1SCCC(=O)O	?	44.7µM*	3.7%	197.7%	37.3%	-32.0%
Cc1cnc(NC(=O)[C@@H](NC(=O)c2ccccc2F)C(C)C)s1	.	-8.3%	.	.	.	.
